Assay [1] in a line: Quantitative High-Throughput drug screen in 47 multiple myeloma cell lines against the NCATS MIPE library collection: LP1_DSMZ cell viability assay (AID 1918982). Note: nearly all actives have a fitted effect of over 35% in size. The procedure, abridged:
(§1)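 Myeloma cells (500/well) treated with MIPE 4.0 compounds for 48 h at 37 °C, 5% CO2. Viability read as ATP via CellTiter-Glo luminescence after 5 min at RT; DMSO-only wells = 100%, media-only = 0% viability.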

Assay [2] can be described thus: Quantitative High-Throughput drug screen in 47 multiple myeloma cell lines against the NCATS MIPE library collection: KMS28PE_JCRB cell viability assay (AID 1918983). Note: nearly all actives have a fitted effect of over 35% in size. A digest of the protocol:
as §1

Assay [3] can be described thus: Quantitative High-Throughput drug screen in 47 multiple myeloma cell lines against the NCATS MIPE library collection: OCIMY7_PLB cell viability assay (AID 1918987). Note: nearly all actives have a fitted effect of over 65% in size. The procedure, abridged:
as §1

Assay [4] can be described thus: Quantitative High-Throughput drug screen in 47 multiple myeloma cell lines against the NCATS MIPE library collection: OCIMY5_PLB cell viability assay (AID 1918988). Note: nearly all actives have a fitted effect of over 65% in size. The procedure, abridged:
as §1

A short description of assay [5]: Quantitative High-Throughput drug screen in 47 multiple myeloma cell lines against the NCATS MIPE library collection: OPM1_PLB cell viability assay (AID 1918989). Note: nearly all actives have a fitted effect of over 40% in size. The procedure, abridged: as §1
The nature of assay [6]: Quantitative High-Throughput drug screen in 47 multiple myeloma cell lines against the NCATS MIPE library collection: SKMM1_PLB cell viability assay (AID 1919863). Note: nearly all actives have a fitted effect of over 35% in size. Conditions: SKMM1 myeloma viability, CellTiter-Glo ATP, 48 h; viability: active compounds read low. The procedure, abridged:
as §1
On the technique in general: In ATP-based viability assays light output follows the ATP content of the culture.

The nature of assay [7]: Quantitative High-Throughput drug screen in 47 multiple myeloma cell lines against the NCATS MIPE library collection: U266_ATCC cell viability assay (AID 1919864). Note: nearly all actives have a fitted effect of over 35% in size. The procedure, abridged: as §1
The nature of assay [8]: Quantitative High-Throughput drug screen in 47 multiple myeloma cell lines against the NCATS MIPE library collection: UTMC2_PLB cell viability assay (AID 1919868). Note: nearly all actives have a fitted effect of over 55% in size. Conditions: CellTiter-Glo ATP luminescence, 48 h; viability (% of DMSO control): at 45.8 µM (top of the series). A digest of the protocol: as §1
Assay [9] can be described thus: Quantitative High-Throughput drug screen in 47 multiple myeloma cell lines against the NCATS MIPE library collection: PE2_PLB cell viability assay (AID 1919869). Note: nearly all actives have a fitted effect of over 35% in size. The procedure, abridged: as §1
Assay [10] in a line: Quantitative High-Throughput drug screen in 47 multiple myeloma cell lines against the NCATS MIPE library collection: RPMI8226_ATCC cell viability assay (AID 1919871). Note: nearly all actives have a fitted effect of over 30% in size. A digest of the protocol: as §1
A short description of assay [11]: Quantitative High-Throughput drug screen in 47 multiple myeloma cell lines against the NCATS MIPE library collection: KMS11_JCRBsus cell viability assay (AID 1919873). Note: nearly all actives have a fitted effect of over 50% in size. The procedure, abridged: as §1
Assay [12] in a line: Quantitative High-Throughput drug screen in 47 multiple myeloma cell lines against the NCATS MIPE library collection: KMS28BM_JCRB cell viability assay (AID 1919874). Note: nearly all actives have a fitted effect of over 35% in size. A digest of the protocol: as §1
The nature of assay [13]: Quantitative High-Throughput drug screen in 47 multiple myeloma cell lines against the NCATS MIPE library collection: XG6_PLB cell viability assay (AID 1919865). Note: nearly all actives have a fitted effect of over 40% in size. The procedure, abridged:
as §1

Assay [14] can be described thus: Quantitative High-Throughput drug screen in 47 multiple myeloma cell lines against the NCATS MIPE library collection: XG1_PLB cell viability assay (AID 1919866). Note: nearly all actives have a fitted effect of over 35% in size. A digest of the protocol: as §1
Assay [15] can be described thus: Quantitative High-Throughput drug screen in 47 multiple myeloma cell lines against the NCATS MIPE library collection: PCM6_Riken cell viability assay (AID 1919870). Note: nearly all actives have a fitted effect of over 30% in size. The procedure, abridged:
as §1

A short description of assay [16]: Quantitative High-Throughput drug screen in 47 multiple myeloma cell lines against the NCATS MIPE library collection: L363_DSMZ cell viability assay (AID 1918984). Note: nearly all actives have a fitted effect of over 40% in size. A digest of the protocol: as §1
Assay [17] is described as follows: Quantitative High-Throughput drug screen in 47 multiple myeloma cell lines against the NCATS MIPE library collection: VP6_DJ cell viability assay (AID 1919867). Note: nearly all actives have a fitted effect of over 40% in size. A digest of the protocol: as §1
Assay [18] is described as follows: Quantitative High-Throughput drug screen in 47 multiple myeloma cell lines against the NCATS MIPE library collection: OPM2_DSMZ cell viability assay (AID 1919872). Note: nearly all actives have a fitted effect of over 30% in size. The procedure, abridged: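 Relative luminescence from CellTiter-Glo served as the viability signal, referenced to DMSO-treated (100%) and cell-free medium (0%) controls. Treatment lasted 48 hours at 37C with 500 cells per well.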

A short description of assay [19]: Quantitative High-Throughput drug screen in 47 multiple myeloma cell lines against the NCATS MIPE library collection: KMS34_JCRB cell viability assay (AID 1918985). Note: nearly all actives have a fitted effect of over 40% in size. A digest of the protocol:
as §1

Results filed as inconclusive are left out. A number with no mark means an inactive call. Active and inactive are the calls of the source. Calls come from the whole dose curve; as a rule, active = well fitted cell-killing curve with a large enough effect; inconclusive = small, poorly fitted or top-dose-only effect, or effect the other way; inactive = no such curve, though single readings can be large or run the other way.

For orientation: viability means a read-out of living cells in per cent, often relative to untreated cells.
Potency is the fitted concentration of half-maximal effect.

With `CC(C)C[C@H](NC(=O)[C@@H](O)[C@H](N)Cc1ccccc1)C(=O)O`, the Potency was 20.9 µM (active) in [1]; 20.9 µM (active) in [2]; 20.9 µM (active) in [3]; 26.4 µM (active) in assay [4]; 16.6 µM (active) in assay [5]; 26.4 µM (active) in assay [6]. The Potency was 23.5 µM (active) in assay [7]; 23.5 µM (active) in [8]; 26.4 µM (active) in assay [9]; 20.9 µM (active) in assay [10]; 9.35 µM (active) in assay [11]; 16.6 µM (active) in assay [12].
As for `OCCn1cc(-c2cnc3nnn(Cc4ccc5ncccc5c4)c3n2)cn1`, the Potency entry in [1], in assay [2], in assay [3], in assay [5], in assay [13] and in assay [14] was “inactive” each time. Also, the Potency result in assay [8], in assay [9], in assay [15], in assay [10], in assay [11] and in assay [12] was “inactive” each time. Moreover, the Potency in assay [4] is 9.35 µM (active); in [6], 16.6 µM (active); in assay [7], 2.09 µM (active).
Take `CS(=O)(=O)c1cccc(CNc2nc(Nc3ccc4c(c3)CCC(=O)N4)ncc2C(F)(F)F)c1`: the Potency in assay [1] was 18.7 µM (active); in assay [2], 23.5 µM (active); in assay [16], 6.62 µM (active); in assay [3], 14.8 µM (active); in assay [4], 18.7 µM (active); in [5], 18.7 µM (active). The Potency was 20.9 µM (active) in assay [6]; 8.33 µM (active) in assay [13]; 11.8 µM (active) in [14]; 5.26 µM (active) in assay [17]; 11.8 µM (active) in [8]; 18.7 µM (active) in assay [9]. Also, the Potency in assay [10] is 18.7 µM (active); in assay [18], 20.9 µM (active); in assay [11] it was 8.33 µM (active); in assay [12] it was 16.6 µM (active).
As to `CCCC(CCC)C(=O)O`, the Potency entry in assay [1], in assay [2], in assay [19], in assay [9], in [10] and in assay [18] was “inactive” in each case. In addition, the Potency entry in assay [11] and in assay [12] was “inactive” throughout. Moreover, the viability in assay [6] was 126%. Further, the Potency in assay [17] is 18.7 µM (active).
As for `c1ccc([C@H]2CN3CCSC3=N2)cc1`, the Potency entry in assay [1], in assay [2], in assay [16], in [19], in assay [4] and in [7] was “inactive” throughout. Also, the Potency entry in assay [8], in assay [9], in assay [18], in assay [11] and in assay [12] was “inactive” throughout. Also, the viability in [6] is 159%. The Potency in assay [13] was 23.5 µM (active); in assay [14] it was 16.6 µM (active).
Consider `COc1ccc(CC2=NN3C([C@@H](CCc4ccccc4)[C@@H](C)O)=NC(C)C3C(=O)N2)cc1OC` (some centres undefined), for which the Potency result in [1], in assay [2], in assay [19], in assay [3], in [4] and in [7] was “inactive” throughout. The Potency entry in assay [14], in [9], in [15], in assay [10], in [18] and in assay [11] was “inactive” throughout. Also, in [12], the Potency entry is “inactive”. In addition, the Potency in assay [5] is 2.64 µM (active). Moreover, in assay [6], the viability was 138%.
For the molecule `CNC(=O)c1ccc(N2C(=S)N(c3ccc(C#N)c(C(F)(F)F)c3)C(=O)C2(C)C)cc1F`, the Potency result in assay [1], in assay [2], in [19], in [4], in assay [5] and in assay [9] was “inactive” throughout. Moreover, the Potency result in assay [10], in assay [18] and in assay [12] was “inactive” throughout. For the same molecule, in assay [14], the Potency was 13.2 µM (active).
In the case of `Cc1cc2c(C(C)C)c(O)c(O)c(C=O)c2c(O)c1-c1c(C)cc2c(C(C)C)c(O)c(O)c(C=O)c2c1O`, the Potency is 16.6 µM (active) in assay [1]; 18.7 µM (active) in assay [2]; 11.8 µM (active) in assay [19]; 8.33 µM (active) in [3]; 14.8 µM (active) in [4]; 10.5 µM (active) in [5]. Further, the Potency was 29.6 µM (active) in [6]; 7.43 µM (active) in assay [13]; 5.9 µM (active) in [17]; 5.9 µM (active) in [8]; 5.9 µM (active) in [9]; 6.62 µM (active) in assay [15]. Also, the Potency was 20.9 µM (active) in [10], 18.7 µM (active) in assay [18], 5.9 µM (active) in [11] and 10.5 µM (active) in [12].
Take `CCCCCCCc1ccc(CCc2cccc(O)c2C(=O)O)cc1`: the Potency in assay [1] was 16.6 µM (active); in assay [4] it was 16.6 µM (active); in assay [5] it was 20.9 µM (active); in assay [8] it was 29.6 µM (active); in assay [9], 20.9 µM (active); in assay [10], 16.6 µM (active). Besides, the Potency entry in assay [2], in [19], in [7], in assay [18], in assay [11] and in [12] was “inactive” each time.
Consider `NCCCC(N)(C(=O)O)C(F)F` (centres undefined), for which the Potency is 1.48 µM (active) in [1], 5.9 µM (active) in [16], 0.332 µM (active) in [4] and 18.7 µM (active) in assay [11]. In addition, the Potency result in assay [2], in [9], in assay [18] and in assay [12] was “inactive” each time. For the same molecule, the viability in [6] was 97%.
Take `COc1ccc(-c2ccc3c(N4CCOCC4)nc(N4C[C@@H](C)O[C@@H](C)C4)nc3n2)cc1CO`: the Potency in assay [1] is 0.059 µM (active); in assay [2], 0.187 µM (active); in assay [19] it was 0.469 µM (active); in assay [4] it was 1.48 µM (active); in assay [5], 0.935 µM (active); in assay [6], 1.66 µM (active). For the same molecule, the Potency is 0.187 µM (active) in assay [14]; 0.296 µM (active) in [17]; 0.526 µM (active) in [8]; 0.833 µM (active) in assay [9]; 0.0935 µM (active) in assay [10]; 1.18 µM (active) in assay [18]. Further, the Potency is 0.059 µM (active) in assay [11] and 1.32 µM (active) in assay [12].
As for `Nc1nc2c(ncn2COCCO)c(=O)[nH]1`, the Potency result in [1], in [2], in assay [16], in assay [19], in assay [4] and in [5] was “inactive” in each case. For the same molecule, the Potency result in assay [13], in assay [17], in assay [9], in [10], in assay [18] and in assay [11] was “inactive” in each case. In addition, in assay [6], the viability was 125%. In addition, in assay [14], the Potency was 18.7 µM (active).
Regarding `CCOc1cc(C(=O)Nc2ccc(Cl)c(-c3nc4ccccc4[nH]3)c2)cc(OCC)c1OCC`, the Potency in assay [1] was 14.8 µM (active); in assay [3] it was 0.418 µM (active); in assay [9], 8.33 µM (active); in assay [10], 18.7 µM (active). Besides, the Potency result in [2], in assay [19], in assay [8] and in assay [12] was “inactive” in each case.
As for `Nc1nc2[nH]cc(CCc3ccc(C(=O)N[C@@H](CCC(=O)O)C(=O)O)cc3)c2c(=O)[nH]1`, the Potency result in assay [1], in assay [2], in [3], in assay [13], in assay [14] and in assay [9] was “inactive” throughout. The Potency result in assay [18] and in assay [12] was “inactive” in each case. Moreover, the Potency in assay [5] was 2.96 µM (active); in assay [6], 5.26 µM (active); in assay [10], 0.264 µM (active); in assay [11] it was 0.59 µM (active).
Take `CS(=O)(=O)c1ccc(C(=O)Nc2ccc(Cl)c(-c3ccccn3)c2)c(Cl)c1`: the Potency result in assay [1], in assay [2], in [16], in assay [19], in [10] and in assay [18] was “inactive” each time. The Potency entry in assay [11] and in assay [12] was “inactive” each time. Moreover, the Potency in [3] was 14.8 µM (active); in assay [5], 18.7 µM (active); in assay [14], 1.66 µM (active). In addition, in assay [6], the viability was 129%.

Source of the values: PubChem BioAssay (NCATS).
